In PubChem BioAssay (EPA / NIEHS):
More than one record can exist for a structure, and the calls need not agree. Calls of active or inactive are those of the source. The calls were made as follows: active = hit-call score of the fitted dose curve at least 0.9, where 1 is the maximum; inactive = score below 0.9.

Legend:
[1] = biological target: Transcription factor E2F1 (Homo sapiens) (UniProt Q01094); assay: ATG_E2F_CIS: Attagene CIS-FACTORIAL HepG2 Assay for human E2F Transcription Factor 1 (AID 2282935); conditions: HepG2 Attagene cis-reporter, E2F reporter RNA transcripts; actives raise or lower the signal
Transcription factor E2F1 (Homo sapiens), sequence (Q01094 whole entry, looked up): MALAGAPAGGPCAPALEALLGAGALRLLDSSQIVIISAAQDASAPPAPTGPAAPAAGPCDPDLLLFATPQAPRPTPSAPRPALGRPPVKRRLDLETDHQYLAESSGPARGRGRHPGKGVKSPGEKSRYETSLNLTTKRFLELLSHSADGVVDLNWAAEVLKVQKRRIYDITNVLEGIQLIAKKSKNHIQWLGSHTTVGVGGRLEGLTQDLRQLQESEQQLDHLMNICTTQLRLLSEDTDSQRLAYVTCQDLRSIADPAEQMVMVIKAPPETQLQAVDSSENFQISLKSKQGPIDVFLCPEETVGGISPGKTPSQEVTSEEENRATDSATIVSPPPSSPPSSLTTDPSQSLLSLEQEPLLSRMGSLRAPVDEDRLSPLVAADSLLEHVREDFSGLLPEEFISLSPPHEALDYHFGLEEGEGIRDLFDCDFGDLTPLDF
Outline: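 Total RNA from 24 h-treated, reporter-transfected HepG2 cells undergoes DNase I treatment, oligo(dT) reverse transcription, PCR and 6-FAM primer extension before capillary electrophoresis.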

[2] = ATG_E_Box_CIS: Attagene CIS-FACTORIAL HepG2 Assay for human Enhancer Box (E-box) (AID 2282936); conditions: HepG2 E-box cis-reporter transcription, actives raise or lower the signal
Outline: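 DMSO served as negative control and baseline for bidirectional fitting. Human hepatoma HepG2 cells, transiently transfected with cis-reporter constructs, were dosed 24 h; reporter mRNA read by RT-PCR and capillary electrophoresis.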

[3] = ATG_M_61_CIS: Attagene CIS-FACTORIAL HepG2 Assay for M61 Transcription Factor (Internal Marker) (AID 2282937); conditions: HepG2 Attagene CIS-FACTORIAL M61 internal marker reporter; actives raise or lower the signal
Outline: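 Endogenous transcription factor activity in HepG2 is read through transiently transfected cis-element reporter units. After 24 h dosing, RNA undergoes reverse transcription, PCR and primer extension with 6-FAM before capillary electrophoresis; DMSO-referenced bidirectional fit.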

[4] = ATG_EGR_CIS: Attagene CIS-FACTORIAL HepG2 Assay for human Early Growth Response 1 (EGR1) (AID 2282938); conditions: HepG2 Attagene CIS-FACTORIAL EGR reporter mRNA; actives raise or lower the signal
Outline: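 Activity is taken as induction or loss of reporter mRNA versus DMSO, fitted bidirectionally. Transcripts from cis-regulated reporter units in transiently transfected HepG2 were measured after 24 h by RT-PCR with capillary electrophoresis.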

[5] = ATG_M_19_CIS: Attagene CIS-FACTORIAL HepG2 Assay for M19 Transcription Factor (Internal Marker) (AID 2282939); conditions: HepG2 Attagene CIS-FACTORIAL M19 internal marker reporter; actives raise or lower the signal
Outline: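 Background-control endpoint from a multiplexed HepG2 reporter panel. Cells carrying cis-regulated reporter constructs are treated 24 h, then reporter transcripts are amplified, fluorescently labelled and sized by capillary electrophoresis. DMSO defines baseline.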

[6] = ATG_ERE_CIS: Attagene CIS-FACTORIAL HepG2 Assay for Estrogen Response Element (ERE) (AID 2282940); conditions: HepG2 ERE cis-reporter, Attagene RNA transcript; actives raise or lower the signal
Outline: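 Cells used were human hepatoma HepG2, transfected with multiple reporter transcription units under cis-regulatory promoters. Reporter mRNA, read 24 h post-dosing via fluorescent RT-PCR products on capillary electrophoresis, was fitted bidirectionally relative to DMSO.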

[7] = ATG_Ets_CIS: Attagene CIS-FACTORIAL HepG2 Assay for human Erythroblast Transformation Specific (ETS) (AID 2282941); conditions: HepG2 ETS cis-reporter transcription, actives raise or lower the signal
Outline: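 HepG2 cells transfected with multiple cis-regulated reporter units measuring endogenous ETS-driven transcription, 24 h after dosing. Reporter mRNA quantified by RT-PCR with capillary electrophoresis; bidirectional fit relative to DMSO.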

[8] = biological target: Hepatocyte nuclear factor 3-beta (Homo sapiens) (UniProt Q9Y261); assay: ATG_FoxA2_CIS: Attagene CIS-FACTORIAL HepG2 Assay for human Forkhead box A2 (FOXA2) (AID 2282942); conditions: HepG2 cis-reporter transcription factor activity, 24 h; actives raise or lower the signal
Hepatocyte nuclear factor 3-beta (Homo sapiens), sequence (Q9Y261 whole entry, looked up): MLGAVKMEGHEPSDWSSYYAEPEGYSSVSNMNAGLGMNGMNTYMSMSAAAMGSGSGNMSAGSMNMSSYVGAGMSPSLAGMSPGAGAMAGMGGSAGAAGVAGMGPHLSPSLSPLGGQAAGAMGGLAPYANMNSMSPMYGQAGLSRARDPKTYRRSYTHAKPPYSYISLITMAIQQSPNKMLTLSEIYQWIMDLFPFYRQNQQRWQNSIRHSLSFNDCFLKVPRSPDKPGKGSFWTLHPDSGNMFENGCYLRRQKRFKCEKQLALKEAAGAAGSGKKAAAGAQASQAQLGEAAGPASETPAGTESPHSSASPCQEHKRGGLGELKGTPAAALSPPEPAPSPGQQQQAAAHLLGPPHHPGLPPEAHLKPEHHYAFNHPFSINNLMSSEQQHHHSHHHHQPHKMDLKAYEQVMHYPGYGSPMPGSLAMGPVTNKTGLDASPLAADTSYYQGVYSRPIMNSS
Outline: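 Reporter transcript induction is measured by fluorescence after capillary electrophoresis of RT-PCR products from HepG2 cells exposed 24 h. Cis-regulated reporter units report endogenous factor activity; curves fitted both directions against DMSO.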

[9] = ATG_FoxO_CIS: Attagene CIS-FACTORIAL HepG2 Assay for human Forkhead box O (FoxO) (AID 2282943); conditions: HepG2 Attagene cis-reporter, FoxO element, mRNA; actives raise or lower the signal
Outline: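 Human hepatoma HepG2 cells carry transiently introduced reporter transcription units controlled by cis promoter elements. Chemical treatment lasted 24 h, and mRNA signal was compared with DMSO.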

[10] = ATG_GATA_CIS: Attagene CIS-FACTORIAL HepG2 Assay for human GATA Binding Protein (AID 2282944); conditions: HepG2 GATA cis-element reporter, Attagene multiplex mRNA; actives raise or lower the signal
Outline: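 Endogenous transcription factor activity was captured through cis-promoter-driven reporters in transfected HepG2 cells. After 24 h exposure, reporter transcripts were quantified by RT-PCR with fluorescent capillary electrophoresis, and responses fitted both directions against DMSO.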

[11] = ATG_GLI_CIS: Attagene CIS-FACTORIAL HepG2 Assay for human Zinc Finger Protein GLI1 (AID 2282945); conditions: HepG2, Attagene cis-factorial reporter mRNA, GLI element; actives raise or lower the signal
Outline: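 Bidirectional curve fits relative to DMSO, using reporter mRNA levels from RT-PCR plus capillary electrophoresis. Cells were HepG2 transiently carrying cis-regulated reporter constructs, harvested 24 h after dosing.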

[12] = biological target: Bile acid receptor (Homo sapiens) (UniProt Q96RI1); assay: ATG_IR1_CIS: Attagene CIS-FACTORIAL HepG2 Assay for human Nuclear Receptor Subfamily 1 Group H Member 4 (NR1H4), IR1 submotif (AID 2282946); conditions: IR1 reporter transcription, actives raise or lower the signal
Bile acid receptor (Homo sapiens), sequence (Q96RI1 whole entry, looked up, the tested form may be a part): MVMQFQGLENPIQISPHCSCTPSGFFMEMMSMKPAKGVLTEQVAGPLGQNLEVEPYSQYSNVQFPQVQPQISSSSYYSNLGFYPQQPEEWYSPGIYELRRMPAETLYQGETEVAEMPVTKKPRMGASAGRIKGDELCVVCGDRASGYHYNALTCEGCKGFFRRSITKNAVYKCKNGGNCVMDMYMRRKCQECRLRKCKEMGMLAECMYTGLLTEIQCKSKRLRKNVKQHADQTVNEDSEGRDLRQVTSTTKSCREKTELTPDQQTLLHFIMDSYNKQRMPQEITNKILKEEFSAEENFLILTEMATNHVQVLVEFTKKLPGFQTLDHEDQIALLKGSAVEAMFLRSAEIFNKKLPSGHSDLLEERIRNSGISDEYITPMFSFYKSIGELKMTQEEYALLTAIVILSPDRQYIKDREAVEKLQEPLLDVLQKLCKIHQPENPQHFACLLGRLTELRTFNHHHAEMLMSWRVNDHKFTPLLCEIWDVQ
Outline: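 Cells (human HepG2) carry transiently transfected cis-promoter reporter transcription units. Compounds are incubated 24 h, total RNA is reverse-transcribed and amplified, and labelled fragments are resolved by capillary electrophoresis. Curves use DMSO as baseline.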

[13] = ATG_GRE_CIS: Attagene CIS-FACTORIAL HepG2 Assay for human Glucocorticoid Response Elements (GRE) (AID 2282947); conditions: HepG2 GRE cis-reporter, Attagene multiplex mRNA; actives raise or lower the signal
Outline: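 Assay uses human hepatoma HepG2 cells transfected with cis-promoter reporter units, exposed 24 h. mRNA from reporters detected by RT-PCR plus capillary electrophoresis; DMSO serves as negative control and baseline.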

[14] = ATG_ISRE_CIS: Attagene CIS-FACTORIAL HepG2 Assay for human Interferon Regulatory Factor 1 (IRF1) binding to an Interferon-Stimulated Response Element (ISRE) (AID 2282948); conditions: HepG2 ISRE cis-reporter (Attagene), mRNA transcription readout; actives raise or lower the signal
Outline: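 Transiently transfected HepG2 cells carrying cis-element reporter units, dosed 24 hours. Reporter mRNA quantified by RT-PCR, fluorescent primer extension, HpaI digestion and capillary electrophoresis. Bidirectional fitting relative to DMSO.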

[15] = ATG_M_32_CIS: Attagene CIS-FACTORIAL HepG2 Assay for M32 Transcription Factor (Internal Marker) (AID 2282949); conditions: HepG2 Attagene cis-factorial M32 reporter, mRNA; actives raise or lower the signal;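 also: background control marker of the multiplexed CIS panel rather than a real target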
Outline: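 Internal background marker read-out: RT-PCR/capillary electrophoresis fluorescence of reporter transcripts from transiently transfected HepG2 cells after 24 h chemical exposure. Activity fitted bidirectionally relative to DMSO negative control.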

[16] = ATG_M_06_CIS: Attagene CIS-FACTORIAL HepG2 Assay for M06 Transcription Factor (Internal Marker) (AID 2282950); conditions: HepG2 Attagene CIS-FACTORIAL M06 internal marker reporter; actives raise or lower the signal
Outline: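 Steps: transfect HepG2 with multiplexed cis-element reporter constructs; dose chemical 24 h; extract RNA with DNase treatment; reverse-transcribe, PCR-amplify, 6-FAM label, HpaI digest; separate fragments by capillary electrophoresis. Activity fitted both directions versus DMSO.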

[17] = biological target: Hypoxia-inducible factor 1-alpha (Homo sapiens) (UniProt Q16665); assay: ATG_HIF1a_CIS: Attagene CIS-FACTORIAL HepG2 Assay for human Hypoxia Inducible Factor 1 (HIF1A) (AID 2282951); conditions: HepG2 Attagene cis-factorial HIF1a reporter transcription; actives raise or lower the signal
Hypoxia-inducible factor 1-alpha (Homo sapiens), sequence (Q16665 whole entry, looked up): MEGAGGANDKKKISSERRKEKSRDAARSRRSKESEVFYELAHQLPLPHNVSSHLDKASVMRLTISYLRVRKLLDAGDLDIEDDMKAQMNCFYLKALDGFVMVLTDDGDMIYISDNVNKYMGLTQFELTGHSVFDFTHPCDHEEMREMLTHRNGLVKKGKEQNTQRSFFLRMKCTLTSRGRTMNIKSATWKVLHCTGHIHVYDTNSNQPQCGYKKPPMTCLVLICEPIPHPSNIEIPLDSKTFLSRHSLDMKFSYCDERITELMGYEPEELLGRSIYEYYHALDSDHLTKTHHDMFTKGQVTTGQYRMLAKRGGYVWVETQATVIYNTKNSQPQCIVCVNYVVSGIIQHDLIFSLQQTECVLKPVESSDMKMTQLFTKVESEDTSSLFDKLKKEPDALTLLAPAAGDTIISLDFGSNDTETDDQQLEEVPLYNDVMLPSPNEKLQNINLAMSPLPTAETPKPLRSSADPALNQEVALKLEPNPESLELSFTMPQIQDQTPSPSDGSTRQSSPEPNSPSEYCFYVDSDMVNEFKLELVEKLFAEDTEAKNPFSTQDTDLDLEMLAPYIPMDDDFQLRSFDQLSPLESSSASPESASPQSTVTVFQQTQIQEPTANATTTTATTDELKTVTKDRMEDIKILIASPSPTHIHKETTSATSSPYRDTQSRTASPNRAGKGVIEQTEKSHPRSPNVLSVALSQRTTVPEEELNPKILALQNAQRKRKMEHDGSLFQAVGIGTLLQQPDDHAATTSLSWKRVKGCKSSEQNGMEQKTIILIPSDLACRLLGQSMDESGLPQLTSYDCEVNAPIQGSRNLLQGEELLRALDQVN
Outline: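 Fluorescence intensity of capillary-separated, 6-FAM-labelled reporter amplicons gives mRNA induction in HepG2 cells carrying transfected cis-promoter reporter units; cells exposed 24 h, responses fitted up or down from DMSO.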

[18] = biological target: Hepatocyte nuclear factor 6 (Homo sapiens) (UniProt Q9UBC0); assay: ATG_HNF6_CIS: Attagene CIS-FACTORIAL HepG2 Assay for human Hepatocyte Nuclear Factor 6 (HNF6) (AID 2282952); conditions: HepG2 Attagene cis-factorial HNF6 reporter transcription; actives raise or lower the signal
Hepatocyte nuclear factor 6 (Homo sapiens), sequence (Q9UBC0 whole entry, looked up, the tested form may be a part): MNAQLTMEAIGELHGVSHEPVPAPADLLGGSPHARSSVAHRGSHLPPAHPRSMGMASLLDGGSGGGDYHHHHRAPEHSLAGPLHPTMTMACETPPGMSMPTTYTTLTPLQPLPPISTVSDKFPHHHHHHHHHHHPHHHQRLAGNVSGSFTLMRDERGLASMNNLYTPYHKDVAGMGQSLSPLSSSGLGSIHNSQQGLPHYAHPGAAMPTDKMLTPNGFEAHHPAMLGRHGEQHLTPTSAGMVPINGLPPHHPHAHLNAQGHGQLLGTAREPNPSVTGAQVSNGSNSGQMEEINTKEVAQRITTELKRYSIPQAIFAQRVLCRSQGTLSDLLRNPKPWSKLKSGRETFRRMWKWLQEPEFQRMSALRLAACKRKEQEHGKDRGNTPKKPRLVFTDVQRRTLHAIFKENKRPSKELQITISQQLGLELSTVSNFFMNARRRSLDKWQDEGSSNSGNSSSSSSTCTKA
Outline: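 HepG2 cells transiently transfected with cis-element-driven multiplexed reporter units measuring endogenous transcription factor activity. After 24 h exposure, reporter mRNA quantified by RT-PCR, FAM-labelled fragments and capillary electrophoresis; bidirectional fitting versus DMSO.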

[19] = ATG_MRE_CIS: Attagene CIS-FACTORIAL HepG2 Assay for human Metal Responsive Element (MRE) (AID 2282954); conditions: HepG2 MRE cis-reporter transcription, Attagene multiplex; actives raise or lower the signal
Outline: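 After a 24 h chemical exposure, transiently transfected HepG2 cells yield RNA whose reporter sequences are amplified, FAM-labelled and sized by capillary electrophoresis. Curves are fitted bidirectionally relative to DMSO.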

[20] = biological target: Heat shock factor protein 1 (Homo sapiens) (UniProt Q00613); assay: ATG_HSE_CIS: Attagene CIS-FACTORIAL HepG2 Assay for human Heat Shock Transcription Factor 1 (HSE) (AID 2282953); conditions: HepG2 HSE cis-reporter, Attagene RNA transcription; actives raise or lower the signal
Heat shock factor protein 1 (Homo sapiens), sequence (Q00613 whole entry, looked up, the tested form may be a part): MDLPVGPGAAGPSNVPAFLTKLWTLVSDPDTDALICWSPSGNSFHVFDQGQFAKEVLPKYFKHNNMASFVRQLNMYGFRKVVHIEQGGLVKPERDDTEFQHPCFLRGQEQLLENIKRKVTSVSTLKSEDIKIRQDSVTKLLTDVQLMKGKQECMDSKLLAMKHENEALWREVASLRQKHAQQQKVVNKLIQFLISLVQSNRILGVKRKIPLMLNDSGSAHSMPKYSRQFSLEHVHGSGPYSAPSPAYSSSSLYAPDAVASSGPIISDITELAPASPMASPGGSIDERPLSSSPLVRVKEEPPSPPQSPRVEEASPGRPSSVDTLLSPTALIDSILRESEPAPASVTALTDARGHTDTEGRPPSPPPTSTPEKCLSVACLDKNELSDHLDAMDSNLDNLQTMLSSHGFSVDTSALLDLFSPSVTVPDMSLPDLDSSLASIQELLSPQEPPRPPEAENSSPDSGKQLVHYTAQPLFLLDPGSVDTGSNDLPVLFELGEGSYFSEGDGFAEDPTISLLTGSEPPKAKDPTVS
Outline: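 Cells were transfected with cis-element-driven reporter constructs, dosed for 24 h, then total RNA was reverse-transcribed and reporter cDNA amplified, FAM-labelled and digested with HpaI. Fragments were resolved by capillary electrophoresis; gain or loss was fitted against DMSO.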

Measured: AC50

COC(=O)c1ccccc1C(=O)OC
not listed: [20]
inactive: all other assays above

Cc1c(F)c(F)c(COC(=O)C2C(/C=C(\Cl)C(F)(F)F)C2(C)C)c(F)c1F (stereo not drawn)
not listed: [16] | [20]
inactive: all other assays above

CC(C)(C)c1ccc(CSc2cnn(C(C)(C)C)c(=O)c2Cl)cc1
active: [4] 128 nM | [6] 5230 nM | [14] 9920 nM | [17] 407 nM | [19] 7830 nM
not listed: [16] | [20]
inactive: all other assays above

COC(=O)N(OC)c1ccccc1COc1ccn(-c2ccc(Cl)cc2)n1
active: [7] 1470 nM | [19] 2650 nM
not listed: [4] | [20]
inactive: all other assays above

OC(c1ccc(Cl)cc1)(c1cncnc1)c1ccccc1Cl (stereo not drawn)
inactive: [1] | [2] | [3] | [5] | [6] | [7] | [8] | [9] | [10] | [11] | [13] | [14] | [15] | [17] | [18] | [19]
active: [2] 2600 nM | [6] 3790 nM | [10] 12900 nM | [13] 622 nM | [19] 70800 nM

CC1COC(Cn2cncn2)(c2ccc(Oc3ccc(Cl)cc3)cc2Cl)O1 (stereo not drawn)
active: [6] 245 nM | [19] 3170 nM
not listed: [4]
inactive: all other assays above
